Experimental data: paper PMC4552634, “A New Set of Chemical Starting Points with Plasmodium falciparum Transmission-Blocking Potential for Antimalarial Drug Discovery” (PLoS ONE, 2015)
Out of some 13,000 compounds screened, about 3,200 (25%) showed an effect of 50% or more. The list shows a part of the results.

test system: P. falciparum stage V gametocytes; set-up: BacTiter-Glo ATP luminescence viability of purified stage V gametocytes in 384-well plates, per cent inhibition versus DMSO; conditions: 48 h, 5 µM; inhibitor

| Structure (SMILES) | % Inhibition [%] |
| --- | --- |
| Cc1cccc2nc(-c3ccc(-c4cccc(NC(=O)COc5ccccc5C(N)=O)c4)s3)[nH]c12 [TCMDC-132133] | 0.7486 |
| CC(=O)N(Cc1cccc(-c2cccc(CNCc3ccc4c(c3)OCO4)c2)c1)C1CCN(Cc2ccccc2)CC1 [TCMDC-140529] | -13.98 |
| Cc1noc(C)c1-c1cccc(CNCc2cccc(-c3cccc(-c4nc5cccc(C)c5[nH]4)c3)c2)c1.O=C(O)C(F)(F)F [TCMDC-133050] | -47.47 |
| CC(C)Cc1cnc2nc(N)nc(N)c2c1 [TCMDC-137923] | 48.38 |
| CC1(C)CC(NCCCCCCCOc2ccc(OCc3ccccc3)cc2)CC(C)(C)N1 [TCMDC-138958] | 104 |
| Cc1cccc2nc(-c3ccc(-c4ccc(C(=O)NCCN5CCCC5)cc4)cc3)[nH]c12 [TCMDC-132320] | 6.886 |
| CC(C)C[C@H](NC(=O)c1ccc(OCCN2CCOCC2)cc1)C(=O)N[C@H](/C=N/NC(=O)OC(C)(C)C)CCc1ccccc1 [TCMDC-136028] | -97.84 |
| CCN(CC)CCN(Cc1ccc(-c2ccc(C(F)(F)F)cc2)cc1)C(=O)Cn1c(CCc2cc(F)ccc2F)nc(=O)c2ccccc21 [TCMDC-140941] | 67.52 |
| CCCNC(=O)Nc1cc2cc(-c3cccc(CN4CCCCC4)c3)ccc2n2c(C)nnc12 [TCMDC-136740] | 104.3 |
| COc1cc(C(=O)N2CCN(C(C)C)CC2)ccc1CN(C)CCCN1CCN(c2cccc(Cl)c2Cl)CC1 [TCMDC-136519] | 106.1 |
| O=C(/C=C/c1ccc(Cl)c(Cl)c1)NCCCCCN1CCC(NC(=S)Nc2ccc(Cl)cc2Cl)CC1 [TCMDC-135902] | 24.59 |
| C[C@@H]1CC[C@H](NC(=O)[C@H](CC2CCCC2)NC(=O)N2CCNCC2)C(=O)CN1S(=O)(=O)c1ccccn1 [TCMDC-141571] | 57.62 |
| COc1cc(NC(=O)N2CCOC(CCN3CCC(c4ccccc4)CC3)(c3ccc(Cl)c(Cl)c3)C2)cc(OC)c1OC (stereo not drawn) [TCMDC-135349] | -27.1 |
| O=C(NCc1ccc(C(=O)NC2CCCCCC2)cc1)c1ccc(O)c(-c2ccc(Cl)c(Cl)c2)c1 [TCMDC-140846] | -16.48 |
| COc1ccc(N2CCN(CCCCNC(=O)c3ccc(NC(=O)c4cccc(Cl)c4)cc3)CC2)c(OC)c1 [TCMDC-138183] | 74.19 |
| O=C(/C=C/c1ccc(C(F)(F)F)cc1)NCCCCCN1CCCN(C(=O)Nc2cccc(Cl)c2)CC1 [TCMDC-136108] | -11.12 |
| CNC(=O)c1cnc(Nc2ccc(N3CCN(C)CC3)cc2)nc1Nc1cccc(OC)c1 [TCMDC-141383] | 85.81 |
| COc1ccc(-c2ccnc(-c3cccc(-c4ccccn4)n3)c2)cc1 [TCMDC-125008] | 155.4 |
| CC(C)N1CCN(C(CN2CCN(CCCOc3cccc4ccccc34)CC2)c2ccc(F)cc2)CC1 (stereo not drawn) [TCMDC-135494] | 68.95 |
| CCCc1cc(OC)c(C[C@@H]2c3cc(O)c(Cl)cc3CCN2C)cc1OC [TCMDC-138128] | -6.481 |
| COc1cc(Cn2ccc3c4c(N)nc(N)nc4ccc32)cc(OC)c1OC [TCMDC-137341] | 118.6 |
| CCc1cccc(NC(=O)c2ccc(CN3CCCN(CC4CCCCC4)CC3)cc2)c1 [TCMDC-136399] | -29.35 |
| COc1ccc(CNCCc2cccs2)cc1-c1cccc(S(=O)(=O)NCCN2CCCC2)c1 [TCMDC-132479] | 91.1 |

| Structure (SMILES) | % Inhibition [%] |
| --- | --- |
| OCCn1c(CNCCCNc2nc3ccccc3[nH]2)cc2c(Cl)cc(Cl)cc21 [TCMDC-140142] | 2.661 |
| CS(=O)(=O)N(c1ccccc1)c1cc(C(=O)N[C@@H](Cc2ccccc2)[C@H](O)CNC2CCCCC2)cc(N2CCCC2=O)c1 [TCMDC-138850] | 25.67 |
| Cc1ccc(F)cc1S(=O)(=O)N1CCCCC(c2ccc(C(F)(F)F)cc2)=N1 [TCMDC-134531] | -12.63 |
| Oc1ccc(Nc2nc(NCc3ccccc3)c3ccccc3n2)cc1 [TCMDC-125641] | -47.6 |
| O=C(Nc1ccc(Cl)cc1)c1cc(Cl)cc2[nH]c(C(F)(F)F)nc12 [TCMDC-141586] | 55.63 |
| Nc1nccc2ccc(-c3cccc(O)c3)cc12 [TCMDC-136758] | 44.67 |
| CCC[C@@H]([C@@H](CC1CCCCC1)C(=O)N[C@@H](CCOC(=O)NCC)C(=O)Nc1nccs1)N(O)C=O [TCMDC-138145] | 41.2 |
| N#Cc1ccc(CN2CCC(Oc3ccc(NC(=O)c4cccs4)cc3)C2)cc1 (stereo not drawn) [TCMDC-133959] | 8.963 |
| Cc1[nH]c2cc(Cl)ccc2c1C1=CCN(CCN2CCOc3c(Br)cccc3C2=O)CC1 [TCMDC-140966] | -20.54 |
| CN(C)c1ccc(C=Cc2nc(=O)c3ccccc3o2)cc1 [TCMDC-123870] | 44.95 |
| Cc1cc(-c2ccc(NC(=O)N3CCc4cc(Br)c(N5CCN(C)CC5)cc43)cc2)ccc1C#N [TCMDC-139293] | -18.89 |
| COc1ccc(-c2ccc(NC(=O)c3ccc(C#N)cc3)cc2)cc1CN1CCCN(C)CC1 [TCMDC-132517] | 41.17 |
| NC(=O)c1cc2nc(Nc3ccc(F)cc3)nc(NC3CCC3)c2[nH]1 [TCMDC-137003] | -67.45 |
| CC(C)NCc1cccc(-c2ccc(NS(=O)(=O)c3cccc4cccnc34)cc2)c1 [TCMDC-136480] | 43.51 |
| Cc1ccc(-c2nc3cc(NC(=O)c4ccc([N+](=O)[O-])o4)ccc3o2)cc1Cl [TCMDC-123657] | 94.01 |
| CS(=O)(=O)c1ccc(CNCc2ccc(-c3cccc(-c4nc5cc(F)ccc5[nH]4)c3)cc2)cc1.O=C(O)C(F)(F)F [TCMDC-132904] | 15.16 |
| O=C(NCCc1ccccc1F)c1cc(Br)cc(N2CCN(c3ccncc3)CC2)c1 [TCMDC-135147] | -5.133 |
| NC1=NC2(CCCCC2)N(OCCCCCCc2ccccc2)C(N)=N1 [TCMDC-131605] | 26.32 |
| CC(C)(C)c1ccc(NC(=O)c2cccc(CN3CCCN(Cc4cccc(Cl)c4)CC3)c2)cc1 [TCMDC-135982] | -61.3 |
| COc1cccc(-c2cnc(N)c(-c3nc4ccc(C(F)(F)F)cc4[nH]3)c2)c1 [TCMDC-138790] | 13.24 |
| C[C@H](CNc1ccnc(Nc2ccc3[nH]c(=O)[nH]c3c2)n1)c1ccccc1 [TCMDC-136804] | -43.48 |
| Cc1cc(OCC2CCN(c3ncc(C(=O)NC4CC4)cc3Cl)CC2)ccc1F [TCMDC-134032] | 14.47 |
| CNC(=O)C(C)N(c1ccc(Cl)cc1)c1nc(C(C)(C)C)cs1 (stereo not shown) [TCMDC-125380] | 52.18 |

| Structure (SMILES) | % Inhibition [%] |
| --- | --- |
| Fc1cccc(COc2ccc(-n3ccc4c(NCCCn5ccnc5)ncnc43)cc2Cl)n1 [TCMDC-135092] | -5.729 |
| COc1ccc(CC(=O)NC(CCCN2CCC(c3ccccc3)CC2)c2ccc(Cl)c(Cl)c2)cc1OC (stereo not drawn) [TCMDC-141901] | -2.836 |
| O=C(Nc1cccc(CN2CCN(C(=O)c3cccc(Cl)c3)CC2)c1)c1ccco1 [TCMDC-136322] | -11.21 |
| Cn1nc(-c2cccc(CNCc3ccccc3)c2)c2cnc(NC3CCCC3)nc21 [TCMDC-134839] | -3.994 |
| CCCc1cc(Cc2cnc(N)nc2N)ccc1OCCCCCC(=O)O [TCMDC-137231] | -22.54 |
| CCOc1c(OC)ccc2c1CCN(CCN1CCC(CNC(=O)c3ccc(-c4ccc(C(F)(F)F)cc4)cc3)CC1)C2 [TCMDC-138806] | 11.85 |
| CN1CCN(Cc2ccc(-c3ccc4c(Nc5cc(O)c(Cl)cc5F)ccnc4c3)o2)CC1 [TCMDC-138446] | 74.65 |
| CCOC(=O)/C(=N\OC(C(=O)OC(C)(C)C)c1ccccc1)c1csc(NC(c2ccccc2)(c2ccccc2)c2ccccc2)n1 (stereo not drawn) [TCMDC-131980] | 21.22 |
| O=C(Cn1c(CCc2cccc(F)c2F)nc(=O)c2ccccc21)N(CCN1CCCCC1)Cc1ccc(-c2ccc(C(F)(F)F)cc2)cc1 [TCMDC-141088] | 27.65 |
| O=C(/C=C/c1ccc(C(F)(F)F)cc1)NCCCCCN1CCC(c2c[nH]c3ccccc23)CC1 [TCMDC-139209] | 23.24 |
| CN(C)CCOc1ccc(-c2cc(-c3ccncc3)c(-c3ccc(Cl)c(O)c3)o2)cc1 [TCMDC-141227] | 36.77 |
| FC(F)(F)c1cccc(CNCC2CCN(Cc3ccc4c(c3)OCO4)CC2)c1 [TCMDC-141673] | 2.788 |
| COc1ccc(O)c(C(=O)c2cc(C#N)c(=O)n(-c3ccc(Oc4ccccc4)cc3)c2)c1 [TCMDC-123628] | -33.17 |
| CCn1c(-c2nonc2N)nc2c(-c3cccc(NC(=O)Nc4ccccc4Cl)c3)ncc(OCCCN)c21 [TCMDC-136192] | 107.4 |
| COc1ccc(CNCc2ccc(-c3cccc(-c4nc5cccc(C)c5[nH]4)c3)cc2)cc1.O=C(O)C(F)(F)F [TCMDC-132729] | 40.55 |
| Cc1cccc(NC(=O)NCc2ccccc2)n1 [TCMDC-123843] | 1.75 |
| NCc1cccc(-c2ccc3ccnc(N)c3c2)c1 [TCMDC-136889] | 55.02 |
| O=C(NCCCCCN1CCC(c2c[nH]c3ccccc23)CC1)Nc1cccc(I)c1 [TCMDC-139201] | 57.32 |
| CCCc1cc(OC)c(CC2c3cc(O)c(Cl)cc3C(c3ccccc3)CN2C)cc1OC (stereo not shown) [TCMDC-137432] | 12.27 |
| Cn1cnc(CCNC(=O)c2ccc(-c3cccc(-c4nc5ccccc5[nH]4)c3)cc2)c1 [TCMDC-132495] | -19.92 |
| CN1CCc2cc(NS(=O)(=O)c3ccc(-c4ccc(Cl)cc4)cc3)c(OCCCN3CCCCC3)cc2CC1 [TCMDC-141754] | 108.9 |
